# Data as given in the supplement of paper PMC6992640.
# ± gives the standard deviation of the averaged measurements.
# Legend:
# Test in all cases: cell viability (% of vehicle); higher = less cytotoxic
# HCI01 [1] = cells of a triple-negative basal-like breast cancer xenograft; settings: 1 µM; 72 h
# UCD52 [2] = cells of a triple-negative basal-like breast cancer xenograft; settings: 1 µM; 72 h
# WHIM2 [3] = cells of a triple-negative basal-like breast cancer xenograft; settings: 1 µM; 72 h
# WHIM30 [4] = cells of a triple-negative basal-like breast cancer xenograft; settings: 1 µM; 72 h
# HCI01 [5] = settings: 10 µM; 72 h
# HCI03 = cells of an ER-positive luminal breast cancer xenograft; settings: 10 µM; 72 h
# HCI09 = cells of a triple-negative luminal androgen receptor type breast cancer xenograft; settings: 10 µM; 72 h
# HCI11 = cells of an ER-positive luminal breast cancer xenograft; settings: 10 µM; 72 h
# HCI13 = cells of an ER-positive luminal breast cancer xenograft; settings: 10 µM; 72 h
# HCI16 = cells of a triple-negative basal-like breast cancer xenograft; settings: 10 µM; 72 h
# UCD52 [6] = settings: 10 µM; 72 h
# WHIM2 [7] = settings: 10 µM; 72 h
# WHIM30 [8] = settings: 10 µM; 72 h
SMILES,cell viability (HCI01 [1]),cell viability (UCD52 [2]),cell viability (WHIM2 [3]),cell viability (WHIM30 [4]),cell viability (HCI01 [5]),cell viability (HCI03),cell viability (HCI09),cell viability (HCI11),cell viability (HCI13),cell viability (HCI16),cell viability (UCD52 [6]),cell viability (WHIM2 [7]),cell viability (WHIM30 [8])
Clc1ccc(C(Cn2ccnc2)OCc2ccc(Sc3ccccc3)cc2)c(Cl)c1.O=[N+]([O-])O (stereo not drawn) [Fenticonazole Nitrate],89.6,92.5,107,91.5,40.8 ± 0.92,96.9,19.2 ± 2.4,74.8,44.74 ± 0.32,105,59.12 ± 0.32,40.7 ± 11,91.8 ± 8.3
COc1ccccc1OCCNCC(O)COc1cccc2[nH]c3ccccc3c12 (stereo not drawn) [Carvedilol],92.5,99.9,91.3,111,97.88 ± 0.3,69.9,75.9 ± 8.1,88.7,123.82 ± 0.064,127,44 ± 1.3,46.1 ± 3.3,102.1 ± 0.59
COc1cc2c(Oc3ccc4[nH]c(C)cc4c3F)ncnc2cc1OCCCN1CCCC1 [Cediranib (AZD217)],81.9,29.2,25.6,47.5,69.3 ± 10,54,43.8 ± 19,61.5,57.7 ± 16,70.1,50.84 ± 0.26,38.2 ± 7.5,68.3 ± 4.1
Cl.Cl.Fc1ccc(C(c2ccc(F)cc2)N2CCN(CC=Cc3ccccc3)CC2)cc1 [Flunarizine 2HCl],106,94.1,101,88.9,106 ± 20,82.4,82.2 ± 42,96.5,75.4 ± 9.1,106,46.7 ± 2.5,38.9 ± 12,87.3 ± 8.5
O=C(O)CO.[NH2-].[NH2-].[Pt+2] [Nedaplatin],85.1,103,105,79.4,52.5 ± 16,89,87.8 ± 5.8,96.8,97 ± 12,51.1,33.06 ± 0.081,56.2 ± 5.7,66 ± 3.2
C[C@H]1O[C@@H](O[C@H]2[C@@H](O)C[C@H](O[C@H]3[C@@H](O)C[C@H](O[C@H]4CC[C@@]5(C)[C@H](CC[C@@H]6[C@@H]5C[C@@H](O)[C@]5(C)[C@@H](C7=CC(=O)OC7)CC[C@]65O)C4)O[C@@H]3C)O[C@@H]2C)C[C@H](O)[C@@H]1O [Digoxin],50.6,25.3,138,25.7,35.2 ± 3,97.9,40.1 ± 17,69.2,–,45.8,66.6 ± 8.6,66.4 ± 7.6,41.4 ± 1.1
CCCCCOc1ccc(-c2ccc(-c3ccc(C(=O)N[C@H]4C[C@@H](O)[C@@H](O)NC(=O)[C@@H]5[C@@H](O)[C@@H](C)CN5C(=O)[C@H]([C@@H](C)O)NC(=O)[C@H]([C@H](O)[C@@H](O)c5ccc(O)cc5)NC(=O)[C@@H]5C[C@@H](O)CN5C(=O)[C@H]([C@@H](C)O)NC4=O)cc3)cc2)cc1 [Anidulafungin],100,82.5,82.8,72.2,45 ± 2.3,67.5,40.3 ± 15,92.4,58.3 ± 5.8,55.2,47.7 ± 8.9,67.4 ± 5.7,112 ± 16
C=C1C(=CC=C2CCCC3(C)C2CCC3C(C)CCCC(C)C)CC(O)CC1O (stereo not drawn) [Alfacalcidol],72.3,59,51.8,91.3,31.7 ± 13,124,29.8 ± 8.2,70.1,52.6 ± 8.1,106,68.1 ± 0.89,49.9 ± 8.4,97.46 ± 0.87
CC(C)C(=O)OCC(=O)[C@@]12O[C@H](C3CCCCC3)O[C@@H]1C[C@H]1[C@@H]3CCC4=CC(=O)C=C[C@]4(C)[C@H]3[C@@H](O)C[C@@]12C [Ciclesonide],115,127,81.6,145,67.6 ± 23,76.3,50.6 ± 24,90.1,48.9 ± 2.2,122,46.7 ± 24,36 ± 1.9,100 ± 16
CNC(=O)c1cc(Oc2ccc(NC(=O)Nc3ccc(Cl)c(C(F)(F)F)c3)cc2)ccn1.Cc1ccc(S(=O)(=O)O)cc1 [Sorafenib Tosylate],90.6,74.5,81.7,65.2,22 ± 0.23,65.5,14.6 ± 7,63.9,55.5 ± 31,45.9,82.6 ± 1,32.2 ± 0.44,41.9 ± 18
Nc1ccc2cc3ccc([NH3+])cc3nc2c1.Nc1ccc2cc3ccc([NH3+])cc3nc2c1.O=S(=O)([O-])[O-] [Proflavine Hemisulfate],91.4,139,51.3,58.8,82.6 ± 55,144,23.3 ± 3.6,41.6,–,165,54.6 ± 16,50.3 ± 13,85.2 ± 2.2
CS(=O)(=O)CCNCc1ccc(-c2ccc3ncnc(Nc4ccc(OCc5cccc(F)c5)c(Cl)c4)c3c2)o1.Cc1ccc(S(=O)(=O)O)cc1.Cc1ccc(S(=O)(=O)O)cc1 [Lapatinib Ditosylate],71.7,57.1,56.2,61.1,49.51 ± 0.1,45.4,36.3 ± 18,67.8,42.39 ± 0.3,61.8,28.1 ± 1.9,37.7 ± 3,47.4 ± 4
CO[C@@]12[C@H](COC(N)=O)C3=C(C(=O)C(C)=C(N)C3=O)N1C[C@@H]1N[C@@H]12 [Mitomycin C],59.3,88.3,75.4,66.9,46.7 ± 2.1,56.9,35.4 ± 3.3,64.6,45 ± 3.3,61.4,32.3 ± 0.47,47.3 ± 5.7,57.77 ± 0.16
COc1cccc2c1C(=O)c1c(O)c3c(c(O)c1C2=O)C[C@@](O)(C(C)=O)C[C@@H]3O[C@H]1C[C@H](N)[C@H](O)[C@H](C)O1.Cl [Daunorubicin HCl],128,27.8,23.1,48,32.2 ± 4.8,141,32.8 ± 8.5,31.2,41.3 ± 3.9,49.9,30.4 ± 2.6,42.07 ± 0.39,44.6 ± 10
CNC(=O)c1cc(Oc2ccc(NC(=O)Nc3ccc(Cl)c(C(F)(F)F)c3)c(F)c2)ccn1.Cl [Regorafenib hydrochloride],104,71.5,104,98.7,56.2 ± 0.73,114,82.2 ± 10,65.5,36.7 ± 1.2,62.7,93.8 ± 11,97.7 ± 4.6,60.6 ± 32
CCN(CC)CCNC(=O)c1c(C)[nH]c(C=C2C(=O)Nc3ccc(F)cc32)c1C [Sunitinib],81.1,73,66,86.7,106 ± 39,134,71.8 ± 35,134,–,125,61.8 ± 3.4,104 ± 68,37.9 ± 7.1
CN1CCC(COc2cnc(-c3cccc(Cn4nc(-c5cccc(C#N)c5)ccc4=O)c3)nc2)CC1,83.2,79.2,97.8,79.6,87.4 ± 46,45.7,15.5 ± 4.2,57.6,72.4 ± 35,–,28 ± 5.6,34.3 ± 2.1,65.8 ± 4.3

SMILES,cell viability (HCI01 [1]),cell viability (UCD52 [2]),cell viability (WHIM2 [3]),cell viability (WHIM30 [4]),cell viability (HCI01 [5]),cell viability (HCI03),cell viability (HCI09),cell viability (HCI11),cell viability (HCI13),cell viability (HCI16),cell viability (UCD52 [6]),cell viability (WHIM2 [7]),cell viability (WHIM30 [8])
Cc1nc(NC(=O)N2CCCC2C(N)=O)sc1-c1ccnc(C(C)(C)C(F)(F)F)c1 (stereo not drawn),74,64.7,54.9,83.3,85.7 ± 9.2,45.8,28.8 ± 5.1,75.9,44.2 ± 6.9,93.6,38.5 ± 2.5,65.6 ± 19,65.9 ± 2
CCN1CCN(Cc2ccc(Nc3ncc(F)c(-c4cc(F)c5nc(C)n(C(C)C)c5c4)n3)nc2)CC1.CS(=O)(=O)O,83.9,46.7,130,52.6,87.8 ± 54,136,83 ± 14,135,71.6 ± 8.8,116,26.16 ± 0.13,30.4 ± 14,80.6 ± 5.5
COc1ncc(-c2ccc3nccc(-c4ccnnc4)c3c2)cc1NS(=O)(=O)c1ccc(F)cc1F,53,23.2,31.9,48,64.11 ± 0.34,65.6,26.64 ± 0.21,70.3,–,147,43.4 ± 1,49.7 ± 7.6,42.9 ± 2.3
COc1ccc2c(O[C@H]3CC4C(=O)N(C)CCCC/C=C\[C@H]5C[C@@]5(C(=O)NS(=O)(=O)C5CC5)NC(=O)[C@@H]4C3)cc(-c3nc(C(C)C)cs3)nc2c1C (stereo partly drawn) [Simeprevir],104,90.4,106,86.7,29.8 ± 3.8,39.5,20.8 ± 2.6,72.7,38.5 ± 3.4,28.7,32.64 ± 0.11,39 ± 3.6,28.5 ± 2.1
CC(C)(C)c1ccc(C(=O)CCCN2CCC(OC(c3ccccc3)c3ccccc3)CC2)cc1 [Ebastine],94.4,87.5,107,83.4,83.8 ± 57,70.2,53.2 ± 39,81.2,31.9 ± 3.6,77.5,52.1 ± 4.6,52.3 ± 7.3,78.2 ± 9.7
CC(O)C(=O)O.CCOc1ccc2nc3cc(N)ccc3c(N)c2c1.O [Ethacridine lactate monohydrate],83.7,95.6,58.8,68.3,57.6 ± 15,41.6,24.4 ± 4.4,36.3,57.4 ± 17,–,158 ± 32,49.6 ± 8.4,76.2 ± 3
COc1ccc(CN2CCN(C(c3ccc(F)cc3)c3ccc(F)cc3)CC2)c(OC)c1OC.Cl.Cl [Lomerizine HCl],85.2,90.8,99.6,92.2,85.8 ± 25,73.6,58.8 ± 20,78.5,32.61 ± 0.085,87.8,51.5 ± 0.83,48.1 ± 14,80 ± 1
CCC(NC(=O)C(C)NC)C(=O)N1CC(O)CC1Cc1c(-c2[nH]c3cc(F)ccc3c2CC2CC(O)CN2C(=O)C(CC)NC(=O)C(C)NC)[nH]c2cc(F)ccc12 (stereo not drawn),82.8,68.5,36.3,56.6,133 ± 5.6,99.5,146 ± 36,128,–,115,93.8 ± 8.2,114.1 ± 0.19,149 ± 20
CN1CCN(CCOc2cc(OC3CCOCC3)c3c(Nc4c(Cl)ccc5c4OCO5)ncnc3c2)CC1 [Saracatinib (AZD0530)],67.9,38.7,33.9,57.5,63.85 ± 0.43,48.7,68.3 ± 18,105,53 ± 1.4,69.1,43.8 ± 5.4,40.2 ± 11,84.6 ± 3.6
CC[C@@H]1/C=C(\C)C[C@H](C)C[C@H](OC)[C@H]2O[C@@](O)(C(=O)C(=O)N3CCCC[C@H]3C(=O)O[C@H](/C(C)=C/[C@@H]3CC[C@H](Cl)[C@H](OC)C3)[C@H](C)[C@@H](O)CC1=O)[C@H](C)C[C@@H]2OC [Pimecrolimus],102,89,82.4,86,71.4 ± 29,65.3,29.4 ± 5.2,76.9,56.5 ± 5.4,71.1,43.9 ± 8,62.5 ± 15,87.7 ± 14
CC(C)C1=CC(=C2NNC(=O)N2c2ccc3c(ccn3C)c2)C(=O)C=C1O [Ganetespib (STA-9090)],83.9,46.6,55.2,138,59.1 ± 28,53.9,25.3 ± 2,36.5,–,68.2,48.6 ± 9.8,95 ± 7.9,96.6 ± 1.9
Nc1c(CC(=O)[O-])cccc1C(=O)c1ccccc1.O.[Na+] [Amfenac Sodium Monohydrate],97.6,93,115,99.5,56.6 ± 53,102,92.4 ± 14,92.6,114 ± 16,104,62.1 ± 8.9,82.7 ± 3.5,90.11 ± 0.73
COc1cccc2c1C(=O)c1c(O)c3c(c(O)c1C2=O)CC(O)(C(=O)CO)CC3OC1CC(N)C(O)C(C)O1 (stereo not drawn) [Doxorubicin],80.1,42.1,30.4,44.2,56.3 ± 15,188,28.8 ± 3.4,49.6,176 ± 59,60.4,24.297 ± 0.024,50.6 ± 5.6,80.7 ± 5.3
CNC1CCC(c2ccc(Cl)c(Cl)c2)c2ccccc21.Cl (stereo not drawn) [Sertraline HCl],92.9,78.6,101,85.2,27.7 ± 2.6,74.8,32.2 ± 4.6,79.2,118 ± 3.2,60.4,29.3 ± 0.42,42.8 ± 3.1,58.9 ± 1.9
CC1CCN(C(=O)CC#N)CC1N(C)c1ncnc2[nH]ccc12.O=C(O)CC(O)(CC(=O)O)C(=O)O (stereo not drawn),–,–,–,–,188 ± 8.3,151,77.7 ± 1.5,115,104 ± 9.7,141,109 ± 21,87.9 ± 3,–
CCCSc1ccc2nc(NC(=O)OC)[nH]c2c1 [Albendazole],–,–,–,–,166 ± 38,131,172 ± 35,93.6,127 ± 10,160,95.4 ± 25,123 ± 28,–
C1=C\COCc2cc(ccc2OCCN2CCCC2)Nc2nccc(n2)-c2cccc(c2)COC/1 [Pacritinib],70.5,49.1,77.3,47.3,28.9 ± 7.5,–,25.9 ± 3.1,131,50.7 ± 7,133,35.1 ± 1.6,49.9 ± 4.6,50.7 ± 17
